Only some compounds are listed: those with a hit (about 4.6% of all), similar ones and a draw of the others.
SKKanGAS inh: blocks kanamycin growth of S. pyogenes SKKanGAS strain; BacTiter-Glo, 6 h; inhibition, % at 7.5 µM; hit rate 1.3% among 300,000; AID 1662;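 active = mean replicate score, as percent of positive control median, at least 50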;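 note: strain carries kanamycin resistance gene driven by streptokinase promoter and grows in 40 µg/ml kanamycin; loss of luminescence reflects streptokinase promoter inhibition or plain growth inhibition; 0% = median of DMSO wells and 100% = positive control at its reference dose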
PfHsp90 set2: growth inhibition of yeast expressing Plasmodium Hsp90. S. cerevisiae expressing PfHsp90, BacTiter-Glo ATP, 48 h; yeast lacking PDR1 and PDR3 efflux regulators. inhibition, % at 9.4 µM. hit rate 0.32% among 310,000. AID 504621;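 active = every replicate shows inhibition above about 80%, whatever the replicate mean, limit read from the data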;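 note: 0% = DMSO neutral controls and 100% = 20 µM radicicol positive controls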
TIM10 inh: growth inhibitors of TIM10 yeast strain | S. cerevisiae TIM10 strain growth, BacTiter-Glo luminescence, 24 h | inhibition, % at 10 µM | hit rate 1.4% among 330,000;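 active = inhibition of 40% or more at the single tested concentration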;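 note: wild-type TIM10 isogenic control strain grown at permissive 25 °C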
NALP3 yeast inh: inhibitors of NALP3 inflammasome in yeast; Yeast reconstituted NLRP3/ASC/caspase-1, beta-gal luminescence, 24 h; inhibition, % at 10 µM; hit rate 0.39% among 330,000; AID 2825;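 active = inhibition of 50% or more; inactive = inhibition below 50%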;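 note: plate controls were induced DMSO wells for no effect and uninduced yeast grown without galactose for full effect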
tim10-1 inh: growth inhibitors of tim10-1 mutant yeast; S. cerevisiae tim10-1 ts strain growth, BacTiter-Glo, 24 h; hit rate 2.2% among 330,000; inhibition, % at 20 µM;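 active = inhibition of at least 40%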;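 note: mutant grown at 25 °C; 0% = DMSO wells with yeast and 100% = wells holding no yeast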
tim23-1 inh: growth inhibitors of tim23-1 mutant yeast | S. cerevisiae tim23-1 growth, BacTiter-Glo luminescence, 24 h | inhibition, % at 20 µM | hit rate 1.3% among 330,000;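 active = growth inhibition of the mutant yeast at or above 50%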;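 note: temperature-sensitive mutant grown at 25 °C; plate controls were DMSO-treated mutant yeast for no effect and medium wells lacking yeast for full effect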
TIM10 conf: TIM10 yeast growth inhibition, confirmed; shares compounds with TIM10 inh; S. cerevisiae tim10 strain growth, BacTiter-Glo luminescence, 24 h; inhibition, % at 10 µM; hit rate 63% among 4,600; AID 463215;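 active = inhibition of yeast growth at or above a set limit in either of two replicates at 10 µM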;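 note: this counterscreen used the strain with wild-type TIM10; 0% = yeast with DMSO and 100% = medium wells lacking yeast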
Numbers without * were called inactive; ? = inconclusive; . = no result shown.

SMILES	SKKanGAS inh	PfHsp90 set2	TIM10 inh	NALP3 yeast inh	tim10-1 inh	tim23-1 inh	TIM10 conf
O=C(NCc1cccc(C(F)(F)F)c1)C1CCC(=O)N(C2CCCCCC2)C1 (stereo not given)	-1	-110	-2	6	14	11	.
CC(C)CCNC(=O)c1sc2ccc(S(=O)(=O)N3CCCCC3)cc2c1N	-1	-37	41*	12	29	38	38*
CCCCCCCCCCOC(=O)Cn1c(COc2cccc(C)c2)[n+](C)c2ccccc21	101*	105*	51*	24	28	7	34*
CCOC(=O)C1=C(C)NC2=C(C(=O)c3ccccc32)C1c1ccc([N+](=O)[O-])o1 (stereo not given)	57*	-26	49*	22	31	48	40*
Cn1c(SCC(=O)Nc2cc(C(C)(C)C)nn2-c2ccccc2)nc2ccccc21	-11	-16	43*	9	29	40	-20
O=C(Nc1ccc(-c2cn3ccsc3n2)cc1)C1CC1	4	37	57*	8	17	9	26
CCC1(c2ccccc2)NC(=O)N(CC(=O)NNC(=O)COc2ccc(Cl)cc2C)C1=O (stereo not given)	.	1	-5	15	3	9	.
Cc1cc(C)c2ccc(=O)n(CC(=O)N/N=C/c3ccccc3Cl)c2n1	24	20	23	4	24	14	.
CC1CCCC(NC(=O)NC(=O)CCl)C1C (stereo not given)	-9	-18	37	-23	32	47	.
Cc1ccc2nc(-c3ccc(N4C(=O)CC(N5CCC(C(N)=O)CC5)C4=O)cc3)sc2c1 (stereo not given)	-1	.	42*	-8	18	15	57*
COc1ccc(CNCC(O)(c2ccccc2)c2ccc(Cl)cc2)cc1 (stereo not given)	3	-8	25	35	13	-1	.
Cn1c(CC(=O)Nc2ccc(Cl)c(Cl)c2)n[nH]c1=S	0	5	-5	12	-2	1	.
Cc1nc(NC(=O)c2ccccc2)sc1-c1csc(NCc2ccccc2)n1	17	-28	19	5	24	43	.
COc1cc2cc(CCCOC(=O)c3ccc(C(F)(F)F)cc3)oc(=O)c2cc1OC	.	-31	11	15	16	31	.
O=C1CN(N=Cc2ccco2)C(=O)N1	.	7	.	.	.	.	.
Cc1ccc(SCC(=O)OCC(=O)N(CC(C)C)c2c(N)n(Cc3ccccc3)c(=O)[nH]c2=O)cc1C	-1	.	0	8	2	-6	.
C=CCSc1n[nH]c(-c2cccs2)n1	0	25	-3	25	24	19	.
CCC(C)(C)NC(=O)CN(C(=O)c1csnn1)c1ccccc1-c1ccccc1	-3	0	17	13	29	24	.
Cc1ccc(NC(=O)CC(C(=O)O)c2ccccc2)cc1 (stereo not given)	-5	1	-15	11	-4	-8	.
CCN(CC)c1ccc(-c2n[nH]c(=S)n2-c2ccccc2)cc1	-1	-19	41*	17	21	32	27
CCn1cc(/C=C(\NC(=O)c2cc(OC)c(OC)c(OC)c2)C(=O)NCCN2CCOCC2)c2ccccc21	1	26	97*	6	14	-4	0
O=C(Nc1ccccc1-c1ccccc1)C12CC3CC(CC(C3)C1)C2	14	-14	50*	4	34	34	39*
O=S(=O)(Nc1cc(Cl)ccc1N1CCCCC1)c1cccs1	8	32	40*	0	37	33	20
CCc1ccc(C2CC(c3ccc(Cl)cc3)=NNC2=O)cc1 (stereo not given)	18	.	9	19	31	32	.
CC1CCc2c(sc(NC(=O)CSc3ncn[nH]3)c2C#N)C1 (stereo not given)	6	11	-3	12	-2	12	.
SMILES	SKKanGAS inh	PfHsp90 set2	TIM10 inh	NALP3 yeast inh	tim10-1 inh	tim23-1 inh	TIM10 conf
Cc1nc2ccccc2c(=O)n1/N=C/c1ccccn1	2	15	-1	8	11	10	.
CSc1ccccc1OCc1cc(C(=O)N2CCCC(C)C2)no1 (stereo not given)	1	-16	0	24	19	14	.
O=[N+]([O-])c1ccc(N2CCN(c3ccccc3)CC2)nc1	7	-1	-1	8	0	3	.
S=C(NCc1cccs1)Nc1ccc(Br)cc1Cl	26	6	41*	32	21	39	46*
O=S1(=O)NC(=NCCOCCO)c2ccccc21	0	-6	-8	32	-17	8	.
COc1cccc(-n2nnnc2S(C)(=O)=O)c1	1	-64	59*	-21	-13	-49	48*
CCOC(=O)COn1c(=O)c(-c2cccs2)[n+]([O-])c2ccccc21	0	-12	42*	9	37	48	-28
COc1ccccc1N1CC(C)(C)C(=O)N(C(=O)c2ccc(C)cc2)C1=S	2	9	43*	28	37	49	45*
CCCC(=O)N1CCN(c2ccc(NC(=O)c3cccs3)cc2Cl)CC1	2	4	46*	45	11	31	17
O=C(Nc1nccs1)c1ccc(-c2ccccc2Cl)o1	-22	-72	47*	-24	10	47	25
COCCN1Cc2cccc(C(=O)Nc3cccnc3)c2C1=O	.	-11	11	9	25	9	.
COc1ccc(OCCCC(=O)ON=C(N)c2ccccc2Cl)cc1	.	-12	39	20	24	31	.
O=C(Nc1ccc(C(F)(F)F)cc1)c1cc(S(=O)(=O)NCC2COc3ccccc3O2)ccc1F (stereo not given)	?	-31	42*	-3	2	9	45*
COc1ccc(/C=N/NC(=S)N[C@H]2CC3CCC2C3)cc1 (stereo not given in full)	39	-11	47*	19	29	29	36*
O=C(N/N=C/C=C\c1ccco1)c1ccccn1	0	-5	90*	11	3	16	2
Cc1cc(C(=O)N/N=C/c2ccc([N+](=O)[O-])o2)c(C)o1	5	-11	41*	-11	24	24	25
COc1ccc(-c2nc(SC)n(C(=O)c3ccco3)n2)cc1	17	-5	42*	3	27	23	18
